Only some compounds are listed: those with a hit (about 4.5% of all), similar ones and a draw of the others.
Beta cell apopt = beta cell apoptosis inhibition; AID 435005; INS-1E cytokine-induced death, ATP luminescence, 48 h; percent of positive-control rescue, neutral wells zero; protection from apoptosis, % (concentration not given with the values); 0.8% of 300,000 active;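 active means Every replicate reaches about 75%, or at least half do and their mean reaches it too, limit read from the data; inconclusive means At least half of replicates reach the limit but their mean does not; inactive means Under half of replicates reach the limit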;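 further: 0% = cytokine-treated negative control wells and 100% = positive control rescue; higher means more ATP so stronger rescue from cytokine killing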
Mdm2-MdmX inh = human Mdm2/MdmX binding inhibition. SaOS-2 split-luciferase Mdm2/MdmX complementation, luminescence. 3% of 330,000 active. inhibition, % at 8 µM. O15151+Q00987;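 active means inhibition of at least 50% at 8 µM in the primary screen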
Target sequence (O15151 whole entry, looked up): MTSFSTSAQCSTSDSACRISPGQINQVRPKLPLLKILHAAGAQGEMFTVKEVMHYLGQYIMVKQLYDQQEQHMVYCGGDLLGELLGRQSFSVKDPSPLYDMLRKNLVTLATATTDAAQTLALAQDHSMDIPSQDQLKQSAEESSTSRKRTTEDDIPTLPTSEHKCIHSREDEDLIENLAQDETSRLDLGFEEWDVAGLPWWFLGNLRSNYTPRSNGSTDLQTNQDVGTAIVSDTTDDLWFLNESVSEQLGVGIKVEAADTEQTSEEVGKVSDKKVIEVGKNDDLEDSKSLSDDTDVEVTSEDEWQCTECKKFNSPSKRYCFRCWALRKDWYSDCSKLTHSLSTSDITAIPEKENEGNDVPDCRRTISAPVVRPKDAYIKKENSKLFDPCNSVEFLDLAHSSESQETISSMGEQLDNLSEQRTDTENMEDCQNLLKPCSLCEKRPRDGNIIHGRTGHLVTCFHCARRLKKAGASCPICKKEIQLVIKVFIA
Target sequence (Q00987 whole entry, looked up): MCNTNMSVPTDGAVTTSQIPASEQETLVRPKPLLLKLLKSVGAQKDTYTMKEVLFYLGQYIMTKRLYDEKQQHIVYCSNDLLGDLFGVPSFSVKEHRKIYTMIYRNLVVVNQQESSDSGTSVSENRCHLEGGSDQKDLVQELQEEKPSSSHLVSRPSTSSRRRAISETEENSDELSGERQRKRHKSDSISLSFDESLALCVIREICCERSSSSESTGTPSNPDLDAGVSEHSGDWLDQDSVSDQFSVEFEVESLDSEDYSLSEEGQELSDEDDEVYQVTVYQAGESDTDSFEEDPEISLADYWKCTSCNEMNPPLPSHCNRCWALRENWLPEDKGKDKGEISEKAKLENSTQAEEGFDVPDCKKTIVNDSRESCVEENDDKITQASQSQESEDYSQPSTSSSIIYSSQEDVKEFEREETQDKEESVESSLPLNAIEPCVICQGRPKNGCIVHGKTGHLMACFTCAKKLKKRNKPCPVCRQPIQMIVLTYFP
CSC inhib = cancer stem cell inhibition | cancer stem cell-like cells viability, luminescence | inhibition, % at 7.5 µM | 1.1% of 300,000 active | AID 2717; in the data active means inhibition above about 75%; inconclusive means no clear call, values can overlap the other calls; tested in HMLE shEcad cells
697 NFkB inh = inhibitors of the PMA/ionomycin-induced NF-kB reporter in 697 B cells; 697 B-cell NF-kB luciferase reporter, 16 h; inhibition, % at 4 µM; 0.33% of 330,000 active; AID 435022; in the data active means inhibition above about 35%
Gli-Sufu antag = blocks Gli-Sufu signaling in a luciferase reporter; 0.74% of 340,000 active; Sufu-KO-LIGHT fibroblasts, Gli luciferase reporter luminescence; AID 588413; inhibition, % at 5 µM;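 active means inhibition above about 55%, limit read from the data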;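 further: 0% = DMSO-treated cells and 100% = wells with medium but no cells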
Jurkat NFkB inh = inhibitors of the PMA/ionomycin-induced NF-kB reporter in Jurkat cells; PMA/ionomycin-induced NF-kB luciferase reporter, luminescence; inhibition, % at 4 µM; 0.53% of 330,000 active; AID 435003; in the data active means inhibition above about 50%
Jurkat NFkB conf = lowers PMA/ionomycin-induced NF-kB signal in Jurkat cells; 27% of 2,700 active; AID 435020; Jurkat NF-kB luciferase, 16 h; shares compounds with Jurkat NFkB inh; inhibition, % at 4 µM;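 active means inhibition reaching about 45% at 4 µM in either replicate, limit read from the data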;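 further: plate controls were PMA/ionomycin stimulated DMSO wells for no effect and unstimulated DMSO wells for full effect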
697 NFkB conf = lowers PMA/ionomycin-induced NF-kB signal in 697 B cells | shares compounds with 697 NFkB inh | 697 B-cell NF-kB luciferase, 16 h | inhibition, % at 4 µM | 35% of 2,000 active | AID 449746; in the data active means inhibition mostly above about 28%, no sharp cut-off; inactive means mostly below about 22%
Mdm2 MdmX conf = confirmation of human Mdm2/MdmX interaction inhibitors. shares compounds with Mdm2-MdmX inh. Mdm2-MdmX binding, luminescent assay. inhibition, % at 8 µM. 55% of 10,000 active. AID 489028; in the data active means inhibition above about 40%
Full FLuc ctr = full-length luciferase inhibition in Mdm2/MdmX counter-screen. 77% of 6,200 active. shares compounds with Mdm2-MdmX inh. SaOS-2 full-length luciferase counterscreen, luminescence. AID 504607. inhibition, % at 8 µM;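 active means mean inhibition at 8 µM reaching about 37%, which flags the compound as non-specific, limit read from the data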;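 further: p53-null SaOS-2 cells with luciferase driven by a doxycycline-inducible promoter; compound on cells about two nights before reading with doxycycline added after day one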
Starred values were filed as active, the others as inactive; i = inactive; ? = inconclusive; nt = not tested or not shown.

SMILES	Beta cell apopt	Mdm2-MdmX inh	CSC inhib	697 NFkB inh	Gli-Sufu antag	Jurkat NFkB inh	others
CCCN(CC1CC1)CC(O)c1ccccc1 (stereo not drawn)	-8.1	-0.8	0.7	3.1	22.8	5.9
CCCC[C@@H](C)C[C@@H](C)C(=O)N(C)[C@@H](CC(C)C)C(=O)N[C@H](C(=O)N(C)[C@H](C(=O)N1C[C@@H](O)C[C@H]1C(=O)N1C(=O)C=C[C@@H]1C)C(C)C)C(C)OC(C)=O (stereo partly drawn)	nt	94.7*	nt	1.3	7.5	90.6*	Jurkat NFkB conf=93.3*;Mdm2 MdmX conf=97.3*;Full FLuc ctr=55.4*
COC(=O)C1CN(C#N)N(c2ccc(Cl)cc2)C12c1ccccc1-c1ccccc12 (stereo not drawn)	112.0*	95.1*	-10.5	-62.4	47.4	87.4*	Jurkat NFkB conf=59.5*;Mdm2 MdmX conf=24.1
COc1ccc(/C=N\N=C(N)N)cc1	-0.5	-21.2	-3.5	3.7	12.9	50.9*	Jurkat NFkB conf=16.4
O=[N+]([O-])c1cccc(NP(=O)(N2CC2)N2CC2)c1	nt	nt	nt	nt	9.7	nt
C(=NC1CCCCC1)c1c[nH]c2ccccc12	nt	nt	nt	nt	1.6	nt
O=C1NC(=O)N(c2ccccc2)C(=O)/C1=C/C=C/c1ccco1	-2.6	-6.6	88.2*	-15.6	-0.8	13.5
Cc1ccc(C[n+]2c(-c3ccc(C)cc3)cc(-c3ccc(C)cc3)cc2-c2ccc(C)cc2)cc1	117.9*	100.3*	-4.9	1.0	90.2*	98.8*	Jurkat NFkB conf=67.2*;Mdm2 MdmX conf=97.8*;Full FLuc ctr=8.5
CCOC(=O)c1cnc(SCc2ccc(Cl)c(Cl)c2)nc1N1CC1	nt	nt	nt	nt	6.8	nt
CN1[C@@H]2CCC[C@H]1CC(=O)C2	nt	nt	nt	nt	11.0	nt
CN(C)C(=O)O/N=C(\N)COc1ccc(C(C)(C)C)cc1	6.7	97.7*	-0.8	-68.3	-4.2	60.0*	Jurkat NFkB conf=-13.3;Mdm2 MdmX conf=96.0*;Full FLuc ctr=56.9*
COc1ccc(C2=CC(c3ccc4c(c3)OCO4)c3c(c4ccccc4oc3=O)O2)cc1OC (stereo not drawn)	nt	nt	nt	nt	38.6	nt
Oc1c(Cl)cccc1Cc1cc(Cl)cc(Cl)c1O	nt	nt	nt	nt	29.9	nt
Cc1cccc(N2C(=O)NC(=O)/C(=C/c3ccc([N+](=O)[O-])o3)C2=O)c1	-4.0	nt	-4.8	nt	-9.2	nt
CC12CCC(O)CC1CCC1C2CCC2(C)C(C3=CC(=O)OC3)CCC12O (stereo not drawn)	nt	nt	nt	nt	0.7	nt
CNc1ccc2oc(C[C@H]3O[C@@]4(CC[C@H]3C)O[C@H]([C@H](C)C(=O)c3ccc[nH]3)[C@H](C)C[C@H]4C)nc2c1C(=O)O	108.5*	100.4*	106.3*	-60.8	83.1*	23.3	Mdm2 MdmX conf=98.2*;Full FLuc ctr=52.5*
CN1CCN(c2ccc(S(C)(=O)=O)cc2[N+](=O)[O-])CC1	-2.6	-16.0	10.0	-6.4	1.0	-1.9
O=c1c2ccccc2[se]n1-c1ccccc1	nt	59.1*	nt	11.8	5.4	-10.8	Mdm2 MdmX conf=15.4
Cc1nc2c(=O)n(C)c(=O)nc-2n(C)n1	105.9*	74.1*	1.9	-30.5	76.4*	55.8*	Jurkat NFkB conf=99.7*;Mdm2 MdmX conf=57.8*;Full FLuc ctr=19.2
COc1ccccc1NP1(=O)OCC(C)([N+](=O)[O-])CO1 (stereo not drawn)	nt	nt	nt	nt	0.1	nt
CN1Cc2cnnn2-c2ccccc2C1c1ccccc1 (stereo not drawn)	nt	nt	nt	nt	2.2	nt
C=C1C(=O)OC2C1CCC(C)C1(O)C=CC(=O)C21C (stereo not drawn)	nt	nt	nt	nt	-23.2	nt
CC(=O)O[C@H]1C(=O)[C@@]2(C)C([C@H](OC(=O)c3ccccc3)[C@]3(O)C[C@H](O)C(C)=C1C3(C)C)[C@]1(OC(C)=O)CO[C@@H]1C[C@H]2O (stereo partly drawn)	nt	30.1	1.0	11.2	1.3	22.7
O=C1NC(=O)C(=Cc2c(Cl)cccc2Cl)C(=O)N1	nt	nt	nt	nt	5.3	nt
CCCCCCOc1ccc(CN2CCN(CCO)CC2)cc1	3.9	5.8	83.4*	-118.6	16.1	-91.7
SMILES	Beta cell apopt	Mdm2-MdmX inh	CSC inhib	697 NFkB inh	Gli-Sufu antag	Jurkat NFkB inh	others
O=C(N/N=C/c1c(O)n(CCC2=CCCCC2)c(=O)[nH]c1=O)c1ccccc1	8.3	9.6	15.9	-0.7	-0.3	3.2
Cn1c(O)c(C(=O)c2ccccc2)c(=O)n(C)c1=O	-1.2	-13.3	-11.8	17.0	-8.9	5.9
C=C1C(=O)O[C@@H]2C[C@@H](C)[C@@H]3C=CC(=O)[C@@]3(C)[C@@H](OC(=O)CC(=O)O[C@H]3[C@@H]4C(=C)C(=O)O[C@@H]4C[C@@H](C)[C@@H]4C=CC(=O)[C@]43C)[C@H]12	131.6*	97.0*	121.5*	103.8*	93.2*	93.1*	Jurkat NFkB conf=99.9*;697 NFkB conf=101.0*;Mdm2 MdmX conf=100.3*;Full FLuc ctr=3.7
CC1CCCCC12C(=O)NC(=O)NC2=O (stereo not drawn)	nt	nt	nt	nt	-15.7	nt
CC(=O)NC1=C(N2CC2C)C(=O)C(NC(C)=O)=C(N2CC2C)C1=O (stereo not drawn)	nt	nt	nt	nt	12.9	nt
Cc1cc(C)cc(N2C(=O)NC(=O)/C(=C/c3cccn3-c3ccc(Cl)cc3)C2=O)c1	-6.7	66.0*	75.4*	17.8	4.0	19.8	Mdm2 MdmX conf=17.3
C/C(=N\N=C(N)N)c1ccccc1	-3.3	13.2	-5.7	-1.5	-0.4	-3.8
CC(=O)O[C@H]1[C@H]2O[C@]23[C@@H]2CC[C@]4(O)C[C@@H](O)CC[C@]4(C)C2CC[C@]3(C)[C@H]1c1ccc(=O)oc1 (stereo partly drawn)	-0.1	84.8*	104.6*	71.0*	-2.1	95.9*	Jurkat NFkB conf=90.6*;697 NFkB conf=84.9*;Mdm2 MdmX conf=64.3*;Full FLuc ctr=47.5*
CC(C)(C)N1CC(C(=O)c2ccccc2)C1c1ccccc1 (stereo not drawn)	nt	nt	nt	nt	-2.5	nt
COc1cc(C2c3cc4c(cc3CC3COC(=O)C32)OCO4)cc(OC)c1OC (stereo not drawn)	nt	61.4*	nt	-29.0	42.2	53.0*	Jurkat NFkB conf=49.3*;Mdm2 MdmX conf=54.5*;Full FLuc ctr=97.7*
CNc1ccc2nc3ccccc3[n+](C)c2c1	93.4*	82.9*	23.9	3.9	15.9	81.1*	Jurkat NFkB conf=6.0;Mdm2 MdmX conf=49.8*;Full FLuc ctr=9.4
NC(=O)c1cn(C2OC(CO)C(O)C2O)c2ncnc(N)c12 (stereo not drawn)	nt	100.3*	-5.0	103.7*	86.7*	99.8*	Jurkat NFkB conf=97.0*;697 NFkB conf=105.6*;Mdm2 MdmX conf=99.3*;Full FLuc ctr=0.7
Cc1c(OC(=O)N(C)C)ccc2c1O/C(=C\c1ccco1)C2=O	-4.1	5.8	3.2	-30.0	-18.7	-30.5
C[C@@H]1O[C@@H](O[C@H]2C[C@@H](O)[C@]3(CO)[C@@H]4C(CC[C@]3(O)C2)[C@@]2(O)CC[C@H](C3COC(=O)C3)[C@@]2(C)C[C@H]4O)[C@H](O)[C@H](O)[C@H]1O (stereo partly drawn)	0.4	68.0*	83.4*	i	-3.1	95.0*	Jurkat NFkB conf=67.0*;697 NFkB conf=i;Mdm2 MdmX conf=70.5*;Full FLuc ctr=24.4
COC(=O)C1=C(c2ccc(F)cc2OCc2ccccc2)C[C@@H]2CC[C@H]1N2C(=O)N1CCCCC1	2.3	4.3	8.2	0.6	12.7	-2.8

Source: PubChem
